For eight molecules, growth results are on record in PubChem BioAssay (NCI).

The panel holds about 83,000 compounds, 20% with a hit somewhere; the sample as a whole holds those more often.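 For each line, cells grew in 96-well plates with the test compound present at a single concentration for 48 hours.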 Values without a mark were called inactive. Activity calls are given as the source filed them. The calls were made as follows: active = growth percent below 10; inactive = the rest.

Test systems include SK-MEL-2 melanoma; EKVX NSCLC; UO-31 renal; TK-10 renal; ACHN renal; CAKI-1 renal; A498 renal; CCRF-CEM leukemia; MOLT-4 leukemia; SR leukemia; RPMI-8226 leukemia; OVCAR-8 ovarian; OVCAR-5 ovarian; SK-OV-3 ovarian; IGROV1 ovarian; OVCAR-3 ovarian; HS 578T breast; NCI/ADR-RES ovarian; OVCAR-4 ovarian.
Holding throughout (experiment): NCI-60 one-dose screen, 48 h (100 = growth as untreated, 0 = no growth, -100 = all killed)
What all share (details): 10 µM unless noted

With `Cc1nc(Nc2ccc(F)c(Cl)c2)sc1C(=O)O`, the growth was 10.7% in the test on SK-MEL-2 melanoma; 8.63% (active) in the test on EKVX NSCLC; -8.39% (active) in the test with UO-31 renal; 21% in the test with TK-10 renal; 11.2% in the test with ACHN renal; 8.86% (active) in the test with CAKI-1 renal. Moreover, the growth with A498 renal was -26.2% (active); with CCRF-CEM leukemia, 9.7% (active); in the test on MOLT-4 leukemia, 6.93% (active); in the test with SR leukemia it was 5.95% (active); in the test with RPMI-8226 leukemia it was 5.09% (active); in the test on OVCAR-8 ovarian it was 14%. Moreover, the growth was 51.2% with OVCAR-5 ovarian; 17.4% in the test on SK-OV-3 ovarian; 19.3% in the test with IGROV1 ovarian; 23% in the test on OVCAR-3 ovarian; 18.7% in the test on HS 578T breast; 13.4% in the test with NCI/ADR-RES ovarian.
Consider `COc1cccc(-c2nc(SCC(=O)Nc3ccc(C(=O)/C=C/c4ccc(OC)c(OC)c4)cc3)[nH]c(=O)c2C#N)c1`, for which the growth was 96.6% in the test on SK-MEL-2 melanoma; 87.7% in the test with EKVX NSCLC; 79.3% in the test on UO-31 renal; 109% in the test with TK-10 renal; 86.6% in the test on ACHN renal; 88.4% in the test with CAKI-1 renal. Further, the growth with A498 renal is 97.2%; in the test on CCRF-CEM leukemia, 90%; in the test with MOLT-4 leukemia it was 74.8%; with SR leukemia, 60.6%; with RPMI-8226 leukemia, 93.3%; in the test on OVCAR-8 ovarian, 99.2%. The growth with OVCAR-5 ovarian is 110%; in the test on OVCAR-4 ovarian it was 80.8%; with SK-OV-3 ovarian it was 90.5%; with OVCAR-3 ovarian it was 83.6%; with HS 578T breast it was 82.4%; in the test on NCI/ADR-RES ovarian, 93.6%.
For `CCOc1ccc(-n2nc(C(=O)Nc3cc(OC)c(OC)c(OC)c3)nc2-c2cc(OC)c(OC)c(OC)c2)cc1`, the growth was 85.6% in the test with SK-MEL-2 melanoma; 96.1% in the test with EKVX NSCLC; 52.6% in the test with UO-31 renal; 104% in the test on TK-10 renal; 85.7% with ACHN renal; 77.4% with CAKI-1 renal. Besides, the growth with A498 renal was 67.3%; in the test on CCRF-CEM leukemia, 66.5%; in the test with MOLT-4 leukemia, 67.5%; in the test on SR leukemia it was 40.7%; in the test with RPMI-8226 leukemia, 55.7%; in the test on OVCAR-8 ovarian it was 74%. The growth in the test with OVCAR-5 ovarian was 102%; with OVCAR-4 ovarian it was 68.1%; with IGROV1 ovarian, 90.8%; with OVCAR-3 ovarian, 86.9%; in the test on HS 578T breast, 65.6%; in the test with NCI/ADR-RES ovarian, 85.8%.
Regarding `COc1ccc(-c2nnc(SCC(=O)c3ccc(Cl)cc3)o2)cc1`, the growth with SK-MEL-2 melanoma is 104%; with EKVX NSCLC it was 101%; in the test on UO-31 renal it was 99.8%; in the test on TK-10 renal, 95.9%; in the test on ACHN renal, 102%; in the test on CAKI-1 renal, 98.1%. Besides, the growth in the test on A498 renal was 100%; in the test on CCRF-CEM leukemia, 114%; in the test on MOLT-4 leukemia, 109%; in the test with SR leukemia, 105%; in the test on RPMI-8226 leukemia, 101%; with OVCAR-8 ovarian, 99%. The growth in the test with OVCAR-5 ovarian is 93.3%; with OVCAR-4 ovarian, 98%; in the test on SK-OV-3 ovarian, 104%; with IGROV1 ovarian, 105%; in the test with OVCAR-3 ovarian it was 103%; with HS 578T breast, 109%. Also, the growth in the test with NCI/ADR-RES ovarian was 95.6%.
In the case of `Cc1ccc2oc(=O)cc(C3c4ccc([nH]4)C(c4cc(=O)oc5ccc(C)cc45)c4ccc([nH]4)C(c4cc(=O)oc5ccc(C)cc45)c4ccc([nH]4)C(c4cc(=O)oc5ccc(C)cc45)c4ccc3[nH]4)c2c1` (centres undefined), the growth in the test with SK-MEL-2 melanoma was -73.1% (active); in the test with EKVX NSCLC, -19.3% (active); in the test with UO-31 renal it was -24.7% (active); in the test with TK-10 renal, -22.2% (active); in the test with ACHN renal it was -18.6% (active); in the test with CAKI-1 renal, -13.6% (active). Moreover, the growth is -81.1% (active) in the test on A498 renal; -18% (active) in the test on CCRF-CEM leukemia; -22.4% (active) with MOLT-4 leukemia; -36.5% (active) with SR leukemia; -21.3% (active) in the test on RPMI-8226 leukemia; -47.8% (active) in the test on OVCAR-8 ovarian. The growth with OVCAR-5 ovarian was -11.7% (active); with OVCAR-4 ovarian, -6.02% (active); with SK-OV-3 ovarian, -30.7% (active); in the test on OVCAR-3 ovarian, -65% (active); in the test on HS 578T breast, -37% (active); in the test with NCI/ADR-RES ovarian, -25% (active).
In the case of `Nc1ccc(-c2cc3c(Nc4ccc(Oc5cccc(C(F)(F)F)c5)c(Cl)c4)ncnc3s2)cc1`, the growth was 88.1% in the test on SK-MEL-2 melanoma; 54.8% with EKVX NSCLC; 47.3% with UO-31 renal; 90.3% in the test with TK-10 renal; 60.5% with ACHN renal; 60.3% in the test on CAKI-1 renal. Moreover, the growth in the test with A498 renal was 89.5%; in the test on CCRF-CEM leukemia it was 48.9%; in the test on MOLT-4 leukemia, 48.2%; with SR leukemia, 50.4%; with RPMI-8226 leukemia, 53.1%; in the test on OVCAR-8 ovarian, 73.3%. For the same molecule, the growth in the test with OVCAR-5 ovarian is 93.4%; in the test on SK-OV-3 ovarian, 83%; in the test on IGROV1 ovarian, 59.9%; in the test on OVCAR-3 ovarian, 56.6%; with HS 578T breast it was 83.1%; with NCI/ADR-RES ovarian it was 69.7%.
As to `COc1ccc2c(c1)CC/C(=C\c1cncc(Br)c1)C2=O`, the growth in the test on SK-MEL-2 melanoma was 95.1%; in the test on EKVX NSCLC, 99.2%; with UO-31 renal it was 96.5%; in the test on TK-10 renal, 85%; in the test on ACHN renal, 84.9%; in the test on CAKI-1 renal, 86.6%. Moreover, the growth with A498 renal was 96.5%; in the test on CCRF-CEM leukemia it was 13.5%; in the test with MOLT-4 leukemia, 83.5%; in the test on SR leukemia, 33.5%; in the test with RPMI-8226 leukemia, 8.06% (active); with OVCAR-8 ovarian it was 90%. The growth is 86.8% with OVCAR-5 ovarian; 86.5% in the test with OVCAR-4 ovarian; 99.7% in the test with SK-OV-3 ovarian; 94.8% with IGROV1 ovarian; 95.9% in the test with OVCAR-3 ovarian; 83.1% in the test with NCI/ADR-RES ovarian.
With `COc1cc(-c2nc(C(=O)NCC(=O)NO)nn2-c2ccc(Cl)cc2)cc(OC)c1OC`, the growth in the test on SK-MEL-2 melanoma is 95.4%; with EKVX NSCLC, 103%; in the test on UO-31 renal it was 83.5%; in the test on TK-10 renal, 96.9%; in the test on ACHN renal it was 98.9%; in the test with CAKI-1 renal, 89.3%. Also, the growth was 110% with A498 renal; 107% with CCRF-CEM leukemia; 97.4% in the test with MOLT-4 leukemia; 84.8% in the test with SR leukemia; 105% in the test with RPMI-8226 leukemia; 98.5% with OVCAR-8 ovarian. Further, the growth was 93.3% with OVCAR-5 ovarian; 93.3% in the test on SK-OV-3 ovarian; 103% in the test on OVCAR-3 ovarian; 85.6% with HS 578T breast; 106% in the test with NCI/ADR-RES ovarian.
